# Screening results (PubChem)
# TRPV1 potentiator: potentiators of human vanilloid receptor 1 (TRPV1) | TRPV1-expressing cells, Fluo-8 calcium influx, capsaicin EC20 potentiation | potentiation, % at 8.33 µM | actives 0.02% (n = 320,000) | AID 540277; in the data active = potentiation above about 80%; inconclusive = between about 30% and that limit; note: 0% is about no effect
#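 Fluo-8 calcium influx in TRPV1-expressing cells, kinetic read (ex 480/em 520 nm). Compound added and read 3 min for agonist activity, followed by capsaicin at EC20 final and 2 min further read for enhancement.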
# KCNH2 WT inh: KCNH2 (human, wildtype) channel inhibition | activity change, % at 1.84 µM | AID 720551 | actives 0.37% (n = 340,000) | Q12809 | U2OS, BacMam KCNH2, thallium flux FluxOr; stronger effect = lower value;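 active = maximum activity change below -70%; inconclusive = maximum activity change between -70% and -50%; inactive = maximum activity change above -50%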; note: % is set by controls: 0 for no effect and ±100 for the full control effect
#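 U2OS cells transduced with wild-type KCNH2 virus are loaded with FluxOr dye for 45 min, and thallium flux is measured in kinetic reads before and after stimulation buffer. Rate constants are normalized to DMSO controls.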
# p53 reactivator: restores transcriptional activity of mutant p53; AID 504706; H1299 p53-A138V BP100-luciferase reporter, luminescence, 24 h; actives 0.063% (n = 320,000); Potency, µM (top dose mostly 92.2 µM), for inactives: at the highest dose activity change, positive = activation, usual class: activators; active = well fitted activation curve with a large enough effect; inconclusive = small, poorly fitted or top-dose-only effect; inactive = no such curve, though single readings can be large or run the other way; note: potency is the fitted concentration of half-maximal effect; % of control where 0% means no effect; nearly all actives have a fitted effect of over 45% in size
#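 H1299 (p53-null), stable ts p53-A138V + BP100-Luc; 1000 cells/well, Opti-MEM/10% FBS; cpd 4 pt, 1:5; 24 h, 37 deg C, 5% CO2; detection reagent 10 min RT; luminescence.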
# KCNH2 3.1 block: inhibitors of human KCNH2 3.1 potassium channel isoform; U2OS KCNH2 3.1, thallium flux FluxOr; stronger effect = lower value; activity change, % (tested at about 1.8 µM); actives 0.95% (n = 340,000); AID 720553;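 active = maximum activity change below -70%; inconclusive = maximum activity change from -70% to -50%; inactive = maximum activity change above -50%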;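 note: thallium influx rate constant from kinetic fluorescence after stimulation buffer; % is set by controls: 0 for no effect and ±100 for the full control effect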
#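 Channel expression came from 3.1 mutant virus (1.77 x 10^8 /mL) applied to suspended U2OS cells for 4 h. Flux was tracked with FluxOr dye plus Red40 quencher, and kinetic rate constants normalized to controls.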
# ClpP mod: qHTS Assay for Activators of ClpP; actives 1.9% (n = 340,000); ATP-dependent Clp protease proteolytic subunit (Bacillus subtilis (strain 168)), P80244; AID 651965, 2013; purified B. subtilis ClpP, FRET peptide cleavage, 20 min; Potency, µM (titrated, usually from 57.5 µM), for the others: at the highest dose activity change, negative = active; active = well fitted falling curve with a large enough effect; inconclusive = small, poorly fitted or top-dose-only effect; inactive = no such curve, though single readings can be large or run the other way; note: potency is the fitted concentration of half-maximal effect; the source files actives as falling curves though it sought activators and does not explain the sign; nearly all actives have a fitted effect of over 65% in size
# Target sequence (P80244 whole entry, looked up): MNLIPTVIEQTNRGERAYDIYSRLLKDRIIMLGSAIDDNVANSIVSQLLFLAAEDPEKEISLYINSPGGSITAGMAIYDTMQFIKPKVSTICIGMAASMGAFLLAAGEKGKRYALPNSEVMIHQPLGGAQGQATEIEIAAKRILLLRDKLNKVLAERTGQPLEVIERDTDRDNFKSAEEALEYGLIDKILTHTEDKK
#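 Purified B. subtilis ClpP, 10 microg/mL final in Tris/HCl pH8 with KCl, BSA, glycerol and Tween-20, cleaved an Abz/nitrotyrosine-quenched decapeptide. Fluorescence (ex 320, em 430) was read at 0 and 20 min at room temperature. Delta was normalized to 5.8 microM ADEP and DMSO/no-enzyme controls.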
# TRPV1 ag: human TRPV1 agonism | TRPV1-expressing cells, Fluo-8 calcium influx, agonist mode | activation, % at 8.33 µM | actives 0.19% (n = 320,000); in the data active = activation above about 80%; inconclusive = between about 30% and that limit; note: 0% is about no effect
#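 TRPV1-expressing cells were cultured overnight at 35.5C and loaded with Fluo-8 calcium dye for 40 to 90 min at room temperature. After a 10 s baseline, compound was added and calcium influx was read kinetically for 3 min (ex 480/em 520 nm).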
# Numbers without * were called inactive; ? = inconclusive; · = no result given. A selection: hits, their analogues and other compounds. The true share with any hit is near 2.6%.
SMILES,TRPV1 potentiator,KCNH2 WT inh,p53 reactivator,KCNH2 3.1 block,ClpP mod,TRPV1 ag
Cc1cc(C)c2c(n1)nn1c(C)c(CCC(=O)Nc3cccc(C)c3C)c(C)nc21,·,·,·,·,5%,·
OCCNCc1ccc(OCc2ccc(Cl)cc2Cl)cc1,6,15,-4%,-84*,·,2
CC1=C(c2ccc(C)c(C)c2)S(=O)(=O)N=C1N1CCC(C(=O)N2CCCCC2)CC1,·,·,·,·,-5%,·
O=C(COC(=O)c1n[nH]c2ccccc12)Nc1ccccc1F,·,-6,?,1,-3%,·
COC(=O)c1ccccc1NS(=O)(=O)c1c(C)noc1C,11,5,-2%,-109*,1%,-1
COCCCNC(=O)c1ccccc1NS(C)(=O)=O,-16,-17,-1%,-6,28µM*,7
Cc1ccc2nc(CCCc3nc4ccc(C)cc4[nH]3)[nH]c2c1,5,13,18%,-79*,·,2
COc1ccc(OC)c(CNC(=O)c2ccc(Sc3ccc(C)cc3)c(N)c2)c1,·,·,·,·,5%,·
CCOc1cc(C2Nc3ccccc3C(=O)N2Cc2ccco2)ccc1O (configuration not stated),·,·,·,·,4%,·
Nc1c(C(=O)Nc2ccc3c(c2)OCCO3)nnn1Cc1ccc(F)cc1,16,-8,26%,14,11µM*,7
Cc1cccn2c(=O)c3cc(C(=O)NCCCN4CCCC4=O)n(C)c3nc12,15,5,8%,5,16µM*,6
CCC(=O)NCCc1cc2cc(C)c(C)cc2[nH]c1=O,-3,-26,-3%,-4,16µM*,-4
O=C(Cn1c(=O)c2cccn2c2ccc(F)cc21)NCCCN1CCN(c2ccccc2F)CC1,16,-2,9%,-21,-18%,3
CCOc1ccc(C(=O)Nc2ccccc2N2CCN(C(=O)c3ccccc3)CC2)cc1[N+](=O)[O-],-1,-92*,-15%,-104*,-3%,8
O=C(NCc1ccco1)C1CCN(c2nnc(-n3cccc3)s2)CC1,4,10,3%,-8,0%,-1
CC(=O)Nc1ccc(NC(=O)C(C)OC(=O)c2cccc(S(=O)(=O)N3CCCCC3)c2)cc1 (configuration not stated),8,3,-6%,12,28µM*,1
CCNc1cc2n(c(=O)n1)CCc1cc(OC)c(OC)cc1-2,5,-11,-5%,-10,28µM*,0
Cc1ccccc1S(=O)(=O)NC(=O)C1(C)CCN1C(=O)Cc1cc(F)ccc1F (configuration not stated),·,·,·,·,1%,·
OC(CNCc1ccccn1)c1ccccc1 (configuration not stated),-1,2,-9%,12,3%,2
CC1CC(C)CN(CCCCOc2ccc([N+](=O)[O-])cc2)C1 (configuration not stated),5,?,-7%,-99*,-1%,-2
O=C(CCc1ccccc1)NC(=S)Nc1ccc(S(=O)(=O)N2CCOCC2)cc1,0,1,8%,7,10µM*,-3
COc1ccc(C(=O)C2CCCN(Cc3c(F)ccc(F)c3F)C2)c(OC)c1 (configuration not stated),-6,19,·,-17,·,16
Cc1ccc(N2C(=O)C(O)(C(F)(F)F)C3=C2CC(C)(C)CC3=O)cc1 (configuration not stated),3,5,2%,1,2%,0
CC(C)(C)NCC(O)(c1ccc(Cl)cc1)c1ccc(Cl)cc1,0,-9,-2%,2,·,5
COc1ccc(NC(=O)Cn2c(=O)n(-c3ccc(CC(=O)NCC4CCCO4)cc3)c(=O)c3ccccc32)c(OC)c1 (configuration not stated),·,·,·,·,-2%,·
SMILES,TRPV1 potentiator,KCNH2 WT inh,p53 reactivator,KCNH2 3.1 block,ClpP mod,TRPV1 ag
CCOC(=O)c1c(NC(=O)c2nn(CC)cc2Br)sc(C)c1C,-6,6,-1%,-72*,35%,12
O=[N+]([O-])c1ccc(N2CCN(Cc3ccc4c(c3)OCO4)CC2)nc1,-19,21,-8%,-11,·,2
CN1C(=O)C2(N=c3ccccc3=N2)c2ccccc21,-8,-5,0%,10,13µM*,4
Cc1cccc(NC(=O)C2CCCN(S(=O)(=O)c3cnc[nH]3)C2)c1C (configuration not stated),·,·,·,·,-2%,·
CCOc1ccc(-c2nc[nH]c2[N+](=O)[O-])cc1,-2,-9,0%,-198*,·,-2
CCOc1ccc(NC(=O)COC(=O)c2ccccc2OCc2ccccc2Br)cc1,·,·,·,·,-14%,·
CC(NC(=O)c1ccccc1NS(=O)(=O)c1ccc(CCC(=O)O)cc1)c1ccccc1 (configuration not stated),11,2,15%,7,28µM*,-1
CCOc1ccccc1CNC(=O)c1cc2oc3ccccc3c2n1C,9,-7,-1%,?,20µM*,3
COc1ccc(/C=C(/NC(=O)c2ccc([N+](=O)[O-])cc2)C(=O)NCCCN(C)C)cc1,3,-84*,3%,?,-3%,3
O=C(CCc1nc2ccccc2c(=O)[nH]1)N1CCN(C/C=C/c2ccccc2)CC1,-21,2,5%,-4,-1%,?
CC(C)c1nc(N2CCOCC2)c(C#N)c2c1CCC2,-15,3,25%,-15,25µM*,17
COc1ccc(-c2nc(CSCC(=O)NCCc3ccccc3)c(C)o2)cc1,·,·,·,·,32µM*,·
Cc1cccc(CNC(=O)Cn2c(-c3cccs3)cc3ccccc32)c1,·,·,·,·,14µM*,·
CCOc1ccc(NC(=O)OCCN2CCN(CCc3ccccc3)C(C)C2)cc1 (configuration not stated),·,-3,·,-96*,-1%,·
C=C1CSc2nc(=O)c3c(C)c(C)sc3n21,-3,5,-7%,17,16µM*,1
Fc1cnc(N2CCN(c3ccccc3)CC2)nc1N1CCN(c2ccccc2)CC1,7,4,-11%,-2,32µM*,-2
COc1ccc(NC(C)=O)cc1CP(=O)(c1ccccc1)c1ccccc1,2,-5,-2%,-5,-1%,-3
CCN1CCN(c2ccc(S(=O)(=O)N3CCCCC3)cc2NC(=O)c2cc3ccccc3o2)CC1,1,-27,2%,-39,16µM*,-1
NC(=O)CN1CCN(S(=O)(=O)c2ccc(Br)cc2)CC1,0,-11,1%,-192*,0%,2
Cc1cc(C)c(C#N)c(SCc2ccccc2)n1,-4,8,4%,9,-2%,15
